One test relates to T1, MLK1.
T1 construct: gene MAP3K9
The conditions noted are these: concentration: 1 μM, replicates: in singlicate; n = 1.

Another test relates to MLK2. The conditions noted are these: concentration: 1 μM, replicates: in singlicate; n = 1.
In the next test the test system is MLK3. The conditions noted are these: concentration: 1 μM, replicates: in singlicate; n = 1.
Another test deals with MRCKA. The settings on record: n = 1.
For another test, the system named is T2, MRCKB.
T2 construct: gene CDC42BPB
The conditions noted are these: concentration: 1 μM, replicates: in singlicate; n = 1.

A further test relates to MST1R. The conditions noted are these: concentration: 1 μM, replicates: in singlicate; n = 1.
The subject of a further test is T3, MST1.
T3 construct: gene STK4
The settings on record: concentration: 1 μM, replicates: in singlicate; n = 1.

Another test concerns T4, MST2.
T4 construct: gene STK3
The conditions noted are these: concentration: 1 μM, replicates: in singlicate; n = 1.

A further test relates to T5, MST3.
T5 construct: gene STK24
The conditions noted are these: concentration: 1 μM, replicates: in singlicate; n = 1.

The next test deals with MST4. The conditions noted are these: concentration: 1 μM, replicates: in singlicate; n = 1.
Setting [1] is: concentration: 1 μM, replicates: in singlicate.

Like-named read-outs stand apart in the source and are kept apart here.
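Note: KINOMEscan kinase panel screen.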

Take `CC(=O)N1CCN(c2ccc(Nc3nccc(-c4sc(C(C)C)nc4-c4cccc(NS(=O)(=O)c5cccc(Cl)c5)c4)n3)cn2)CC1` [GSK1660437]: the “%Inh” value in the test on MLK1 came out at 33%; in the test on MLK2, 33%; with MLK3, 46%; in the test on MRCKA (setting [1]), 0%; with MRCKB, 0%; in the test with MST1R, 15%. Besides, the “%Inh” value is reported as 4% in the test with MST1, 0% with MST2, 6% with MST3 and 1% in the test with MST4.
On to `C[C@@H](Oc1cc(-n2cnc3cc(-c4ccnc(NCCS(C)(=O)=O)c4)ccc32)sc1C(N)=O)c1ccccc1Cl` [GSK907232], for which the “%Inh” value in the test with MLK1 was 14%; with MLK2, 20%; in the test with MLK3, 42%; in the test on MRCKA (setting [1]), 0%; in the test on MRCKB it was 8%; with MST1R, 57%. Moreover, the “%Inh” value in the test on MST1 is given as 64%; with MST2, 0%; with MST3, 0%; in the test with MST4, 4%.
As to `COC(=O)Nc1nc2ccc(Oc3ccc(NC(=O)Nc4cc(C(F)(F)F)ccc4F)cc3)cc2n1C.Cl` [GW692089], the “%Inh” value in the test with MLK1 amounted to 0%; with MLK2, 0%; in the test on MLK3, 19%; in the test with MRCKA (setting [1]), 0%; with MRCKB, 0%; in the test on MST1R it was 14%. In addition, the “%Inh” value was found to be 0% in the test on MST1, 0% in the test with MST2, 3% with MST3 and 0% with MST4.
In the case of `Cc1ccc(F)c(C(=O)Nc2cccc(-c3nn4ccccc4c3-c3ccnc(Nc4cccc(F)c4)n3)c2)c1F` [GSK361061], the “%Inh” value with MLK1 is given as 14%; with MLK2, 42%; in the test with MLK3 it was 31%; with MRCKA (setting [1]), 22%; with MRCKB, 24%; with MST1R it was 34%. The “%Inh” value is on record as 34% in the test with MST1, 0% in the test with MST2, 2% in the test with MST3 and 15% in the test with MST4.
Consider `Cl.Cl.NCC(NCc1ccc(-c2ccnc3[nH]ccc23)s1)c1ccccc1` (stereo not shown) [GSK1321565], for which the “%Inh” value with MLK1 worked out at 0%; in the test with MLK2 it was 0%; in the test on MLK3, 7%; with MRCKA (setting [1]), 23%; in the test on MRCKB, 64%; with MST1R it was 12%. In addition, the “%Inh” value was 0% in the test on MST1, 48% with MST2, 0% in the test with MST3 and 0% with MST4.
Regarding `COCCOCCOc1cc2ncc3c4ccc(C#N)cc4[nH]c3c2cc1OC`, the “%Inh” value with MLK1 turned out to be 22%; in the test with MLK2, 0%; in the test with MLK3, 53%; in the test on MRCKA (setting [1]), 12%; with MRCKB it was 24%; in the test with MST1R it was 0%. The “%Inh” value is 12% in the test on MST1, 76% with MST2, 0% in the test with MST3 and 0% in the test on MST4.
For `CC(C)c1nc(-c2cccc(NS(=O)(=O)c3c(F)cccc3F)c2F)c(-c2ccnc(Nc3ccc(N4CCOCC4)nc3)n2)s1` [GSK2008607], the “%Inh” value worked out at 96.3% in the test on MLK1; 100% in the test on MLK2; 92.7% in the test on MLK3; 0% in the test on MRCKA (setting [1]); 0% in the test with MRCKB; 82% in the test with MST1R. Besides, the “%Inh” value in the test with MST1 came out at 55%; with MST2 it was 0%; in the test on MST3, 63%; in the test on MST4 it was 39%.
In the case of `CCn1c(-c2nonc2N)nc2c(C#CC(C)(C)O)ncc(OCCCCN)c21.O=C(O)C(F)(F)F.O=C(O)C(F)(F)F` [GSK507274], the “%Inh” value is on record as 0% with MLK1; 0% in the test with MLK2; 0% in the test on MLK3; 17% in the test on MRCKA (1 µM); 5% with MRCKB; 33% in the test on MST1R. The “%Inh” value worked out at 3% in the test on MST1, 0% in the test on MST2, 0% in the test on MST3 and 2% in the test on MST4.
In the case of `Nc1ncc(-c2cccnc2)c2scc(-c3ccc4c(c3)CCN4C(=O)Cc3ccccc3)c12` [GSK683281], the “%Inh” value with MLK1 is 10%; with MLK2, 11%; in the test with MLK3, 7%; with MRCKA (setting [1]) it was 23%; in the test with MRCKB it was 79%; in the test on MST1R, 78%. The “%Inh” value was determined as 95.8% with MST1, 36% in the test with MST2, 8% with MST3 and 13% in the test with MST4.
For `O=C(Nc1n[nH]c2nc(-c3ccc(O)cc3)ccc12)C1CC1` [SB-710363], the “%Inh” value in the test with MLK1, in the test on MLK2, with MLK3, with MRCKA (setting [1]), in the test with MRCKB and in the test with MST1R was 0% in each case. Also, the “%Inh” value came to 0% in the test with MST1, 0% in the test with MST2, 0% with MST3 and 9% in the test with MST4.
Consider `Cl.Cl.NCC(NC(=O)c1cc(-c2ccccc2)c(-c2ccnc3[nH]ccc23)s1)c1ccccc1` (stereo not shown) [GSK1321561], for which the “%Inh” value in the test with MLK1 turned out to be 0%; in the test with MLK2 it was 23%; with MLK3, 11%; with MRCKA (setting [1]) it was 73%; with MRCKB, 90.7%; with MST1R, 42%. In addition, the “%Inh” value in the test on MST1 is on record as 0%; in the test with MST2 it was 0%; in the test on MST3, 0%; in the test with MST4 it was 27%.
As for `Oc1cc(Nc2ccnc3cc(I)ccc23)ccc1F` [GW552771], the “%Inh” value in the test with MLK1 worked out at 0%; with MLK2, 13%; with MLK3 it was 0%; in the test on MRCKA (setting [1]), 0%; with MRCKB it was 0%; in the test on MST1R, 28%. For the same compound, the “%Inh” value amounted to 9% with MST1, 0% with MST2, 2% with MST3 and 0% in the test on MST4.
As to `Cc1ccc(C(=O)N2CC[C@@H](O)C2)cc1-n1c(C)cc(OCc2ccc(F)cc2F)c(Br)c1=O`, the “%Inh” value in the test with MLK1 turned out to be 0%; in the test with MLK2, 5%; with MLK3, 0%; in the test with MRCKA (setting [1]) it was 0%; in the test on MRCKB, 0%; in the test on MST1R, 3%. Besides, the “%Inh” value in the test with MST1 is on record as 0%; with MST2 it was 5%; with MST3 it was 5%; in the test on MST4, 0%.
`O=C(Nc1cccc(-c2nn3ccccc3c2-c2ccnc(Nc3cccc(F)c3)n2)c1)c1c(F)ccc(F)c1Cl` [GSK357952]: the “%Inh” value with MLK1 turned out to be 0%; in the test with MLK2, 31%; in the test with MLK3, 39%; in the test on MRCKA (setting [1]) it was 9%; with MRCKB, 1%; in the test on MST1R, 50%. Also, the “%Inh” value with MST1 was 25%; in the test with MST2, 0%; with MST3 it was 4%; with MST4 it was 0%.
Take `CN(C)Cc1ccc(-c2ccc3c(Nc4ccc(Oc5ccccn5)cc4)ccnc3c2)o1` [GW567148]: the “%Inh” value in the test on MLK1 is 0%; with MLK2, 0%; in the test with MLK3 it was 1%; in the test on MRCKA (setting [1]) it was 0%; in the test with MRCKB, 0%; in the test with MST1R, 41%. Besides, the “%Inh” value with MST1 is on record as 14%; in the test with MST2, 0%; with MST3, 0%; in the test on MST4, 0%.
As for `Clc1ccc(-c2nn3ncccc3c2-c2ccnc(Nc3ccc4c(c3)OCCO4)n2)cc1` [GW829116], the “%Inh” value with MLK1 worked out at 0%; in the test on MLK2 it was 16%; in the test on MLK3 it was 0%; in the test on MRCKA (setting [1]), 34%; with MRCKB, 0%; with MST1R it was 0%. Besides, the “%Inh” value turned out to be 0% in the test on MST1, 9% with MST2, 0% in the test with MST3 and 0% with MST4.

(Values after PMC5540273 (PLoS ONE, 2017).)
